The source of these data is PubChem BioAssay.

The source made the active and inactive calls. How the calls were made is not given here.

One may read the inhibition as the change of the read-out against control, counted positive when it falls.

The target in this assay is Pantothenate synthetase (Mycobacterium tuberculosis (strain ATCC 25618 / H37Rv)) (UniProt P9WIL5). Nature of the assay: Recombinant Mtb pantothenate synthetase (PanC) inhibitors, coupled enzyme, confirmatory (AID 375).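 Further: 0% = full reaction with vehicle and 100% = no enzyme background.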 The note with it: coupled enzyme assay; at 10 µM, hits give high values.
Sequence of Pantothenate synthetase (Mycobacterium tuberculosis (strain ATCC 25618 / H37Rv)) (P9WIL5 whole entry, looked up): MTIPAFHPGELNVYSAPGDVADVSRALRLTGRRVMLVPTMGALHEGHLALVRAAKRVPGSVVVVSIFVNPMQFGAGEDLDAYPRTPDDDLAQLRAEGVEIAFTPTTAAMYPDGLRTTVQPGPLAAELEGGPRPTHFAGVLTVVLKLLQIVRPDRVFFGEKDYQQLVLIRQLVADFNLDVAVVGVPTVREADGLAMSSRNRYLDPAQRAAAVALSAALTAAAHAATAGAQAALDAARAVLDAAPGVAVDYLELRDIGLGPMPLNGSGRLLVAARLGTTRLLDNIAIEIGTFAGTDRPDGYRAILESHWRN
Turning to `O=C(NCc1nnc(SCC(=O)N2CCC(Cc3ccccc3)CC2)o1)c1ccccc1F`, the inhibition was 0% (inactive).
As for `CC[C@H]1OC(=O)C[C@@H](O)[C@H](C)[C@@H](O[C@@H]2O[C@H](C)C[C@H](N(C)C)[C@H]2O)[C@@H](CC=O)C[C@@H](C)C(=O)C=C[C@]2(C)O[C@H]2[C@@H]1C`, the figure is 0% (inactive); as for `CCSc1nnc(NC(=O)c2csc(C)c2)s1`, 1% (inactive); as for `Cc1ccc(C)c(-c2nc3ccc(N)cc3[nH]2)c1`, 0% (inactive).
Consider `CC(=O)c1c(C)[nH]c(C(=O)Nc2c(C)n(C)n(-c3ccccc3)c2=O)c1C`, for which the inhibition is 7% (inactive).
Turning to `O=C(O)c1ccccc1S`, the inhibition is 0% (inactive).
For `CC(O)c1c(OCc2ccccc2)ncnc1OCc1ccccc1` (stereo not given), the inhibition is 0% (inactive).
As for `C=CCn1c(C)cc(C(=O)CSc2nc3ccccc3o2)c1C`, the figure is 9% (inactive).
To `CN(C)S(=O)(=O)c1ccc(C(=O)N2CCCC2c2nc3ccccc3s2)cc1` (stereo not given) belongs 0% (inactive); to `COc1cccc(C2CC(=O)Nc3c2c(=O)n(C)c(=O)n3C)c1OC` (stereo not given), 6% (inactive); to `CC1CCc2nn(CC(=O)NCCN3CCCCC3C)cc2C1` (stereo not given), 0% (inactive).
To `COc1ccc(S(=O)(=O)Nc2cccc(C)n2)c2ccccc12` belongs 2% (inactive).
Regarding `O=C(O)c1ccccc1C(=O)Nc1ccccc1`, the inhibition is 0% (inactive).
With `C[C@]12CC[C@@H]3c4ccc(O)cc4C(=O)C[C@H]3[C@@H]1CC[C@@H]2O`, the inhibition was 0% (inactive).
`CC(=O)Nc1nnc(S(N)(=O)=O)s1`: the inhibition is 0% (inactive).
On to `COc1ccc(OCCCC(=O)Nc2ccc3c(c2)OCCO3)cc1`, for which the inhibition was 4% (inactive).
As for `Nc1ccc(S(=O)(=O)NC(=O)c2ccccc2)cc1`, the figure is 0% (inactive); as for `CCOC(=O)C(C)Sc1nc2c(cnn2-c2ccc(C)cc2)c(=O)[nH]1` (stereo not given), 5% (inactive); as for `O=C(CCCNS(=O)(=O)c1ccccc1)NCc1ccco1`, 0% (inactive).
As for `Cc1onc(-c2ccccc2Cl)c1C(=O)Nc1cccc(-c2cn3cccnc3n2)c1`, the figure is 7% (inactive); as for `CCOC(=O)C1CCN(C(=O)C2CCN(S(=O)(=O)c3cc(Cl)ccc3Cl)CC2)CC1`, 12% (inactive); as for `CCn1cc(C(=O)NCc2ccco2)c(=O)c2cc(F)c(N3CCN(C(=O)c4ccco4)CC3)cc21`, 0% (inactive).
As for `COc1ccc(-c2nc(C#N)c(N3CCN(c4ccccc4)CC3)o2)cc1`, the figure is 0% (inactive); as for `COc1cccc2sc(NC(=O)c3ccc(S(=O)(=O)N4CCOCC4)cc3)nc12`, 1% (inactive).
For the compound `Cc1cc(Cl)c(S(=O)(=O)NC2CCCCC2)cc1OCC(=O)Nc1nncs1`, the inhibition was 3% (inactive).
As for `O=C(NCCCn1ccnc1)c1csc2ccccc12`, the figure is 7% (inactive); as for `CCCCNc1cc(C(=O)O)cc(S(N)(=O)=O)c1Oc1ccccc1`, 3% (inactive).
To `O=C(CSc1n[nH]c(-c2ccco2)n1)Nc1sc2c(c1C(=O)Nc1ccccc1)CCCC2` belongs 0% (inactive).
For `Cc1cccc(N2CN=c3s/c(=C\c4ccncc4)c(=O)n3C2)c1`, the inhibition is 6% (inactive).
To `Cc1ccc(C)c(N2CCN(C(=O)c3cc4ccccn4n3)CC2)c1` belongs 0% (inactive).
As for `Cc1onc(-c2ccccc2)c1C(=O)N1CCOCC1`, the figure is 9% (inactive); as for `NC(=O)CSCc1ccc(Br)cc1`, 0% (inactive).
For `COc1ccc(CCNC(=O)c2cc3sc(Cl)cc3n2C)cc1OC`, the inhibition is 0% (inactive).
As for `O=C(Nc1ccccc1C(=O)NCCCn1ccnc1)c1ccccc1`, the figure is 3% (inactive).
`Cc1cc(C)c2c(n1)nn1c(N3CCN(c4ccccc4C)CC3)cc(C)nc21`: the inhibition was 4% (inactive).
With `COC(=O)c1ccccc1S(=O)(=O)NC(=O)c1ccccc1`, the inhibition was 0% (inactive).
Take `CCSc1nc(-c2ccc(OC)cc2)ccc1C#N`: the inhibition was 1% (inactive).
In the case of `O=C(O)c1cc2c(s1)CCCC2`, the inhibition was 0% (inactive).
As for `Cc1cc(N2C(=O)C(=O)/C(=C(/O)c3ccc(F)cc3)C2c2ccc(F)cc2)no1` (stereo not given), the figure is 0% (inactive).
As for `Cc1cc(C)cc(C(=O)N2CCC(C(N)=O)CC2)c1`, the figure is 0% (inactive).
